The record followed here is PubChem BioAssay (EPA / NIEHS).

Read-out in experiment [1]: Interleukin-8 (IL8), CXCL8 (gene 3576)
Kind of experiment: BSK_CASM3C_IL8: BioMAP Diversity Plus: CASM3C Assay for Interleukin-8 (IL8) Biomarker Activity (AID 2283042).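 Also: IL-8 protein level quantified by ELISA.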 To be noted: primary human coronary artery smooth muscle cells; actives raise or lower the signal.

Read-out in experiment [2]: Human Leukocyte Antigen - DR isotype (HLADR), HLA-DRA (gene 3122)
Description: BSK_CASM3C_HLADR: BioMAP Diversity Plus: CASM3C Assay for Human Leukocyte Antigen - DR isotype (HLADR) Biomarker Activity (AID 2283043).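 Also: cell-surface HLA-DR protein level quantified by ELISA.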 To be noted: primary human coronary artery smooth muscle cells; actives raise or lower the signal.

Read-out in experiment [3]: Macrophage colony-stimulating factor (MCSF), CSF1 (gene 1435)
Kind of experiment: BSK_CASM3C_MCSF: BioMAP Diversity Plus: CASM3C Assay for Macrophage colony-stimulating factor (MCSF) Biomarker Activity (AID 2283044).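 Also: M-CSF protein amount quantified by ELISA after 24 h exposure.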 The note with it: primary human coronary artery smooth muscle cells; actives raise or lower the signal.

Read-out in experiment [4]: Low-density lipoprotein receptor (LDLR), LDLR (gene 3949)
Description: BSK_CASM3C_LDLR: BioMAP Diversity Plus: CASM3C Assay for Low-density lipoprotein receptor (LDLR) Biomarker Activity (AID 2283045).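 Also: LDLR protein level on the cell surface quantified by ELISA.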 To be noted: primary human coronary artery smooth muscle cells; actives raise or lower the signal.

Read-out in experiment [5]: Monocyte Chemoattractant Protein-1 (MCP1), CCL2 (gene 6347)
Description: BSK_CASM3C_MCP1: BioMAP Diversity Plus: CASM3C Assay for Monocyte Chemoattractant Protein-1 (MCP1) Biomarker Activity (AID 2283046).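 Also: MCP-1 level quantified by ELISA 24 h after dosing.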 To be noted: primary human coronary artery smooth muscle cells; actives raise or lower the signal.

A short description of experiment [6]: BSK_CASM3C_Proliferation: Cell Proliferation Assessment in the BioMAP Diversity Plus: CASM3C Assay (AID 2283047).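 Also: sulforhodamine B total protein stain as relative cell number at 560 nm; sub-confluent cells exposed 48 h before staining; fitted both ways against DMSO so gain or loss of cell number.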 To be noted: primary human coronary artery smooth muscle cells.
Read-out in experiment [7]: Monokine induced gamma interferon (MIG), CXCL9 (gene 4283)
Kind of experiment: BSK_CASM3C_MIG: BioMAP Diversity Plus: CASM3C Assay for Monokine induced gamma interferon (MIG) Biomarker Activity (AID 2283048).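 Also: MIG protein level measured by ELISA.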 To be noted: primary human coronary artery smooth muscle cells; actives raise or lower the signal.

Read-out in experiment [8]: serum amyloid A (SAA), SAA1 (gene 6288)
Kind of experiment: BSK_CASM3C_SAA: BioMAP Diversity Plus: CASM3C Assay for serum amyloid A (SAA) Biomarker Activity (AID 2283049). To be noted: primary human coronary artery smooth muscle cells; actives raise or lower the signal.

Experiment [9] in a line: BSK_CASM3C_SRB: Viability Assessment in the BioMAP Diversity Plus: CASM3C Assay (AID 2283050).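 Also: total protein by SRB staining as cytotoxicity measure in parallel cultures; cells exposed to compound for 24 h.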 To be noted: primary human coronary artery smooth muscle cells.
Read-out in experiment [10]: Thrombomodulin, THBD (gene 7056)
Kind of experiment: BSK_CASM3C_Thrombomodulin: BioMAP Diversity Plus: CASM3C Assay for Thrombomodulin Biomarker Activity (AID 2283051).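 Also: thrombomodulin protein level measured by ELISA 24 h after dosing.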 The note with it: primary human coronary artery smooth muscle cells; actives raise or lower the signal.

Read-out in experiment [11]: Tissue Factor, F3 (gene 2152)
Kind of experiment: BSK_CASM3C_TissueFactor: BioMAP Diversity Plus: CASM3C Assay for Tissue Factor Biomarker Activity (AID 2283052).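 Also: cell surface tissue factor protein level read by ELISA.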 To be noted: primary human coronary artery smooth muscle cells; actives raise or lower the signal.

Read-out in experiment [12]: Interferon-gamma inducible Protein 10 (IP10), CXCL10 (gene 3627)
Kind of experiment: BSK_hDFCGF_IP10: BioMAP Diversity Plus: hDFCGF Assay for Interferon-gamma inducible Protein 10 (IP10) Biomarker Activity (AID 2283053). The note with it: primary human foreskin fibroblasts; actives raise or lower the signal. The procedure, abridged: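 IP-10 levels, quantified by ELISA, are taken from human foreskin fibroblast cultures 24 h after chemical treatment, with DMSO serving as negative control and baseline for bidirectional analysis.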

Read-out in experiment [13]: Urokinase-type plasminogen activator receptor (uPAR), PLAUR (gene 5329)
Description: BSK_CASM3C_uPAR: BioMAP Diversity Plus: CASM3C Assay for Urokinase-type plasminogen activator receptor (uPAR) Biomarker Activity (AID 2283054).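 Also: cell-surface uPAR protein level quantified by ELISA.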 To be noted: primary human coronary artery smooth muscle cells; actives raise or lower the signal.

Read-out in experiment [14]: Vascular cell adhesion molecule 1 (VCAM1), VCAM1 (gene 7412)
Kind of experiment: BSK_CASM3C_VCAM1: BioMAP Diversity Plus: CASM3C Assay for Vascular cell adhesion molecule 1 (VCAM1) Biomarker Activity (AID 2283055).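 Also: VCAM-1 protein level quantified by ELISA on the cells.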 The note with it: primary human coronary artery smooth muscle cells; actives raise or lower the signal.

Read-out in experiment [15]: Collagen III, COL3A1 (gene 1281)
Kind of experiment: BSK_hDFCGF_CollagenIII: BioMAP Diversity Plus: hDFCGF Assay for Collagen III Biomarker Activity (AID 2283056). To be noted: primary human foreskin fibroblasts; actives raise or lower the signal. The procedure, abridged:
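Human foreskin primary fibroblasts were exposed to test chemicals for 24 h, after which collagen III was quantified by ELISA. Activity was fitted bidirectionally against DMSO as negative control and baseline.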

Read-out in experiment [16]: Epidermal growth factor receptor (EGFR), EGFR (gene 1956)
Description: BSK_hDFCGF_EGFR: BioMAP Diversity Plus: hDFCGF Assay for Epidermal growth factor receptor (EGFR) Biomarker Activity (AID 2283057). To be noted: primary human foreskin fibroblasts; actives raise or lower the signal. The essentials: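 Measured by ELISA: EGFR levels on primary human foreskin fibroblasts 24 h after chemical treatment, analysed relative to DMSO with bidirectional fitting.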

Read-out in experiment [17]: Interleukin-8 (IL8), CXCL8 (gene 3576)
Description: BSK_hDFCGF_IL8: BioMAP Diversity Plus: hDFCGF Assay for Interleukin-8 (IL8) Biomarker Activity (AID 2283058). The note with it: primary human foreskin fibroblasts; actives raise or lower the signal. The essentials: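 hDFCGF human dermal fibroblasts; 24 h chemical exposure; IL-8 by ELISA; bidirectional curve fit vs DMSO baseline; gain or loss of signal scored.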

Experiment [18] can be described thus: BSK_hDFCGF_Proliferation: Cell Proliferation Assessment in the BioMAP Diversity Plus: hDFCGF Assay (AID 2283059).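 Also: curves fitted for both rise and fall of signal versus DMSO baseline.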 The note with it: primary human foreskin fibroblasts. The essentials:
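This proliferation readout used SRB total-protein staining of human foreskin fibroblasts […], normalized to DMSO with bidirectional curve fitting.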

Experiment [19] can be described thus: BSK_hDFCGF_SRB: Viability Assessment in the BioMAP Diversity Plus: hDFCGF Assay (AID 2283061).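 Also: cells exposed to compound for 24 h before the read.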 The note with it: primary human foreskin fibroblasts. The procedure, abridged:
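Human foreskin primary fibroblasts were treated with compound and assessed 24 h after dosing. Total protein was measured by sulforhodamine B staining (0.1% SRB after 10% TCA fixation, 560 nm read) as a cytotoxicity marker, with bidirectional fitting against DMSO baseline.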

Read-out in experiment [20]: Macrophage colony-stimulating factor (MCSF), CSF1 (gene 1435)
Description: BSK_hDFCGF_MCSF: BioMAP Diversity Plus: hDFCGF Assay for Macrophage colony-stimulating factor (MCSF) Biomarker Activity (AID 2283060). To be noted: primary human foreskin fibroblasts; actives raise or lower the signal. The procedure, abridged: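 Human foreskin primary fibroblasts were treated with test chemical for 24 h, and M-CSF was then measured by ELISA. Data were fitted bidirectionally against DMSO as the negative control and activity baseline.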

Several values for one entry are separate records, joined by “and”; a condition that tells them apart may be missing. Equal entries are not always repeated. Some compounds were tested as several samples or in several runs, with calls that do not always agree. Activity calls are given as the source filed them. The calls were made as follows: active = hit-call score of the fitted dose curve at least 0.9, where 1 is the maximum; inactive = score below 0.9.

What is called AC50 is the midpoint of the concentration-response curve, whichever way the signal moves. `CCCCCCC(CO)CCCC` (configuration not stated): the outcome in experiment [1], in experiment [2], in experiment [3], in experiment [4], in experiment [5] and in [6] was inactive. The outcome in [7], in experiment [8], in experiment [9], in [10], in [11] and in experiment [13] was inactive. Also, the outcome in experiment [14] and in experiment [16] was inactive. The AC50 is 30.6 µM (active) and 32.5 µM (active) in [12]; 2.22 µM (active) in experiment [14]; 29.6 µM (active) and 31.9 µM (active) in experiment [15]; 37.9 µM (active) and 37.8 µM (active) in experiment [17]; 35.1 µM (active) and 31.4 µM (active) in [18]; 30.8 µM (active) and 31.4 µM (active) in [19].

Regarding `c1ccc(CCc2ccccc2)cc1`, the outcome in [1], in experiment [6], in [7], in [10], in experiment [16] and in experiment [17] was inactive. In addition, the AC50 was 29 µM (active) in [2]; 29.5 µM (active) in experiment [3]; 30.6 µM (active) in experiment [4]; 33.1 µM (active) in [5]; 26.4 µM (active) in experiment [8]; 29.1 µM (active) in experiment [9]. For the same molecule, the AC50 in experiment [11] was 20 µM (active); in experiment [12], 34.1 µM (active); in experiment [13], 31.9 µM (active); in experiment [14] it was 37.6 µM (active); in experiment [15], 36.1 µM (active); in [18], 13.8 µM (active). For the same molecule, the concentration at half-maximal activity (AC50) in [19] was 30.3 µM (active).

Turning to `c1ccc(Oc2ccccc2)cc1`, the result in experiment [1], in experiment [2], in experiment [3], in [4], in [5] and in experiment [6] was inactive. In addition, the result in [7], in experiment [8], in experiment [9], in experiment [10], in experiment [11] and in [12] was inactive. In addition, the result in experiment [13], in experiment [14], in [15], in experiment [16], in experiment [17] and in [18] was inactive. For the same molecule, the outcome in [19] was inactive.

For `CCCCN(CCCC)C(=O)N(CCCC)CCCC`, the AC50 in experiment [1] was 20 µM (active); in [2] it was 12.5 µM (active); in experiment [3], 17.4 µM (active); in experiment [4], 20 µM (active); in [5] it was 20 µM (active); in experiment [6] it was 10.4 µM (active). The AC50 in experiment [7] was 20 µM (active); in [8], 10.8 µM (active); in [9] it was 13.9 µM (active); in experiment [11], 11.7 µM (active); in experiment [12], 11.1 µM (active); in [13], 20 µM (active). Moreover, the AC50 is 12.8 µM (active) in [14]; 7.43 µM (active) in experiment [15]; 3.96 µM (active) in experiment [18]; 9.49 µM (active) in experiment [20]; 10.3 µM (active) in experiment [19]. In addition, the result in [10], in experiment [16] and in experiment [17] was inactive.

Consider `CCC(C)c1cc([N+](=O)[O-])cc([N+](=O)[O-])c1OC(=O)OC(C)C` (configuration not stated), for which the AC50 in experiment [1] was 4.74 µM (active); in experiment [2], 13.7 µM (active); in [3] it was 32.7 µM (active); in experiment [4], 31.8 µM (active); in [5], 32.3 µM (active); in experiment [6] it was 29.7 µM (active). For the same molecule, the AC50 in [7] was 30.7 µM (active); in experiment [8] it was 34.1 µM (active); in experiment [9], 25.8 µM (active); in experiment [10] it was 36.8 µM (active); in [11] it was 12.1 µM (active); in experiment [12], 8.25 µM (active). Further, the AC50 in experiment [13] is 24.3 µM (active); in experiment [14], 32.1 µM (active); in [15] it was 6.86 µM (active); in [17], 13.4 µM (active); in experiment [18] it was 4.37 µM (active); in [20], 6.2 µM (active). In addition, in [19], the AC50 is 9.55 µM (active). Further, the outcome in experiment [16] was inactive.

For `C=C(C)C(=O)OCCOCCOCCOC(=O)C(=C)C`, the result in experiment [1], in experiment [4], in [5], in experiment [6], in [7] and in experiment [8] was inactive. Also, the result in experiment [9], in experiment [10], in experiment [11], in experiment [12], in experiment [13] and in [14] was inactive. For the same molecule, the outcome in experiment [15], in [16], in experiment [17], in experiment [18] and in experiment [19] was inactive. For the same molecule, the AC50 in experiment [2] is 0.0969 µM (active); in experiment [3], 0.016 µM (active).
